Screening data from PubChem.
Cruzain inh Det = cruzain (T. cruzi) inhibition with detergent. P25779. purified cruzain, Z-FR-AMC fluorescence, 0.01% Triton. Potency, µM, hits mostly inhibitors. actives 0.43% (n = 200,000); further: nearly all actives have a fitted effect of over 40% in size
Target sequence (P25779 123-467 limits assumed): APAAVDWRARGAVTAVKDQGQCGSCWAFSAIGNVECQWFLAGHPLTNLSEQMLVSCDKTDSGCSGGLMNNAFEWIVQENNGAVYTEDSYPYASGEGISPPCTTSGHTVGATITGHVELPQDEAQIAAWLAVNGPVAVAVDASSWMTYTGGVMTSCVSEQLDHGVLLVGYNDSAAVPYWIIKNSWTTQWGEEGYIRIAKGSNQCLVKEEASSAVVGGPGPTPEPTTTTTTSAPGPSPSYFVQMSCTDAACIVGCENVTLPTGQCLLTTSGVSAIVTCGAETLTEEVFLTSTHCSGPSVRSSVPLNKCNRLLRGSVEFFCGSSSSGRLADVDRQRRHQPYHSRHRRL
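Detergent-containing arm of a paired screen for aggregation-based inhibition: 0.01% Triton X-100 present. Cruzain at 1.5 nM cleaved 2 uM Z-FR-AMC at pH 5.5 with 5 mM DTT; AMC fluorescence gain over 60 s measured activity.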
Cruzain inh noDet = inhibitors of Trypanosoma cruzi cruzain without detergent | Potency, µM, hits mostly inhibitors | actives 2.3% (n = 200,000) | purified cruzain, Z-FR-AMC fluorescence, no detergent; further: nearly all actives have a fitted effect of over 40% in size
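Detergent-free condition (0.00005% Triton X-100) in acetate buffer pH 5.5 with DTT. 1.5 nM enzyme and compound were pre-mixed 15 min, then 2 uM Z-FR-AMC substrate added; reaction progress from fluorescence change between first and third reads (60 s).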
Large screens that a line does not name were inactive. A selection: hits, their analogues and other compounds. The true share with any hit is near 2.4%. The call rests on the fitted dose curve; in most records, active means well fitted curve in the direction sought with a large enough effect; inconclusive means small, poorly fitted or top-dose-only effect, or another doubt; inactive means no such curve, though single readings can be large; an effect the other way counts as inactive or inconclusive.

Cc1ccc(NC(=O)C2CCCN2S(=O)(=O)c2cccc3nsnc23)c(Br)c1 (stereo not given)	none
COc1cc2c(cc1NC(=O)COC(=O)C(CCSC)NC(=O)c1ccccc1Cl)oc1ccccc12 (stereo not given)	Cruzain inh Det inconclusive, Cruzain inh noDet 25.1µM
CN1c2ccccc2C(C)(C)C12C=Nc1c(cc(N3CCOCC3)c3ccccc13)O2 (stereo not given)	Cruzain inh noDet 25µM
Oc1c(C=C2N=c3ccccc3=N2)sc(=S)n1-c1ccc(F)cc1	Cruzain inh noDet 20µM
COC(=O)c1ccc(CC(=O)c2nc3ccccc3s2)cc1	Cruzain inh noDet 32µM
Cc1cccc(C2=NN(c3ccccc3)[C@H](CO)[C@H]2c2ccc(Cl)cc2)c1	Cruzain inh noDet 35.5µM
Cc1cc(/C=C2\SC(=S)N(Cc3ccco3)C2=O)c(C)n1-c1ccccc1	Cruzain inh noDet 10µM
Cn1c(=O)cc(SCC(=O)NCc2ccc(F)cc2)c2cc(Cl)ccc21	none
COc1cc2cc[n+]3cc4c(OC)c(OC)ccc4cc3c2cc1OC	none
Cc1ccccc1-c1cc(C(=O)Nc2sc(C)c(C)c2C(N)=O)c2ccccc2n1	Cruzain inh noDet 20µM
O=C(N=Nc1c(O)[nH]c2ccccc12)c1cccc(S(=O)(=O)N2CCCCC2)c1	none
CCOc1cc(/C=N/N=C(\N)c2nonc2N)cc(Br)c1OCc1cccc2ccccc12	Cruzain inh noDet 6.3µM
COc1ccc2c(c1)CC(C(=O)NCCN1CCN(c3cccc(Cl)c3)CC1)CO2 (stereo not given)	none
COCCCNC(=O)c1oc2c(c1C)-c1nn(Cc3cccc(Cl)c3)cc1CC2	none
CCOC(=O)CC1C(=O)NCCN1C(=O)c1cc2c(=O)n3ccccc3nc2s1 (stereo not given)	Cruzain inh Det 22.4µM
CCCCn1c(CCNC(=O)CC)nc2ccccc21	none
CCc1ccc(NCc2cc3cc(OC)c(OC)cc3n(CC(=O)Nc3cc(C)ccc3C)c2=O)cc1	none
O=C1NC(c2ccccc2)=N/C1=C/c1ccco1	none
COC(=O)c1c(NC(=O)CN2C(=O)c3ccccc3C2=O)sc(Cc2ccc3c(c2)OCO3)c1C	Cruzain inh noDet 10µM
CCOc1cc2c(C#N)c(N3CCCCC3)nc(N)c2c(N)n1	none
CCSc1nc(N)c(C#N)c(-c2ccco2)c1C#N	Cruzain inh Det inconclusive, Cruzain inh noDet 20µM
Cc1cc(O)c2c(-c3ccccc3)cc(=O)oc2c1	none
Cc1ccc(Cl)cc1-n1c(=O)c2sc3ccccc3c2n(Cc2ccccc2)c1=O	none
COc1ccccc1NC(=O)C1=C(C)NC(SCC(=O)c2ccccc2)=C(C#N)C1c1ccco1 (stereo not given)	Cruzain inh noDet 16µM
CN(C)S(=O)(=O)c1ccc(C(=O)NC2CC(=O)N(c3ccc4c(c3)OCCO4)C2)cc1 (stereo not given)	none
Cc1ccc(-c2nnn(CC(=O)Nc3ccc4nn(-c5ccccc5)nc4c3)n2)o1	Cruzain inh noDet 10µM
COc1ccc(-c2noc(CSc3nc4ccccc4c(=O)n3-c3ccccc3)n2)cc1OC	none
CCc1ccccc1NC(=O)Cn1nnc(C(=O)NCc2cccs2)c1N	Cruzain inh noDet 20µM
COc1ccc2nc(SCC(=O)N3CCCCCC3)c(C#N)cc2c1	none
CCc1ccc(CN(Cc2cn[nH]c2-c2ccc(OC)cc2)C(=O)Nc2ccc(Br)cc2)cc1	none
O=C(N/N=C\c1ccc(CNS(=O)(=O)c2ccc(Cl)cc2)o1)C(=O)Nc1ccc(Oc2ccccc2)cc1	Cruzain inh noDet 7.9µM
CCN(CC)CCn1c(=N)n(CCOc2ccccc2Cl)c2ccccc21	none
O=C(NCc1ccco1)c1cccc(NC(=O)c2ccccc2)c1	none
C#CCn1c(=NC(=O)c2ccc(Cl)s2)sc2cccc(OC)c21	Cruzain inh noDet inconclusive
CCOc1ccccc1NC(=O)c1c(NC(=O)Cc2ccc(OC)cc2)sc2c1CCC2	none
Cc1sc2nc(CN3CCCCC3)nc(Cl)c2c1C	none
CC(C)(C)c1ccc(C(=O)Nc2ccc(NC(=O)c3ccc(Cl)c(Cl)c3)cc2)cc1	none
Clc1nc(Cl)nc(N(c2ccccc2)c2ccccc2)n1	none
O=C(CSc1nnc(-c2cccs2)o1)c1cccs1	none
O=C(COC(=O)c1c2c(nc3ccccc13)/C(=C\c1cccs1)CCC2)Nc1ccccc1	Cruzain inh noDet 10µM
Cc1[nH]c2ccc(C(=O)N3CCN(c4ccccc4F)CC3)cc2c1C	none
O=C(Nc1nc(-c2ccccc2)cs1)C1COc2ccccc2O1 (stereo not given)	Cruzain inh noDet 25µM
O=C(c1ccc2c(c1)OCO2)c1cn(Cc2ccc(Cl)cc2)c2ccc(F)cc2c1=O	Cruzain inh noDet 25µM
O=C(OCc1cc(=O)n2nc(C3CC3)sc2n1)c1cccc(NC(=O)c2ccccc2Cl)c1	none
OCCN(CO)CO	none
Cc1ccc(-c2nc(SCC(=O)NCc3ccco3)c3c(=O)n(C)c(=O)n(C)c3n2)cc1	none
O=C(CNc1cccc(Cl)c1)c1ccc(Cl)cc1	Cruzain inh noDet 31.6µM
O=S(=O)(c1ccc2[nH]c3c(c2c1)CCCCC3)N1CCN(c2cccc(Cl)c2)CC1	Cruzain inh noDet 7.9µM
CCCCCn1c(=O)[nH]c2cc(C(=O)N3CCN(c4ccc(OC)cc4)CC3)ccc2c1=O	none
COC(=O)c1c(NC(=O)/C(C#N)=C/c2ccccc2)sc2c1CCC2	none
CCCCCCC(=O)Nc1nc(C)c(-c2csc(Nc3ccc(Cl)cc3)n2)s1	Cruzain inh noDet inconclusive
Cc1ccccc1Nc1nc(Nc2ccccc2C)nc(SC2=NCCS2)n1	Cruzain inh noDet inconclusive
O=C(CN1C(=O)CCc2cc(S(=O)(=O)N3CCOCC3)ccc21)NCc1ccccc1Cl	none
CC(C)c1ccc(/C=C/C(=O)Nc2nncs2)cc1	Cruzain inh noDet inconclusive
Cc1ccc(C)c(CN2C(=O)c3ccccc3S(=O)c3ccc(C(=O)N(C)Cc4ccccc4)cc32)c1 (stereo not given)	none
O=c1/c(=C\c2ccc(O)cc2)sc2n1C(c1ccccc1)C(c1ccccc1)=NN=2 (stereo not given)	Cruzain inh noDet 25µM
Cc1cc(C)cc(-n2nnnc2SCC(=O)Nc2nc(-c3ccc(F)cc3)cs2)c1	Cruzain inh noDet 25.1µM
CCOC(=O)c1c(NC(=O)CSc2nnc3ccccn23)sc2c1CCC2	none
Cc1ccc(NC(=O)c2ccc(Nc3c([N+](=O)[O-])cc([N+](=O)[O-])cc3[N+](=O)[O-])cc2)cc1	Cruzain inh noDet inconclusive
Cc1c(Br)c([N+](=O)[O-])nn1CCCC(=O)Nc1sc2c(c1C#N)CCC2	none
O=C(c1ccc(Cl)c(Cl)c1)c1cnc(Nc2ccccc2)s1	Cruzain inh noDet 20µM
Cc1noc(C)c1CSc1nc2sc(C)c(C)c2c(=O)n1-c1ccccc1	none
O=C(CNC(=O)c1ccccc1)NCC(=O)OCC(=O)c1ccc([N+](=O)[O-])cc1	none
CCOC(=O)c1cc(-c2ccccc2)sc1NC(=O)C(C)(C)C	none
O=C1N=C(N2CCN(c3ccccc3)CC2)SC1Cc1ccccc1 (stereo not given)	none
CCCN(Cc1cccs1)C(=O)Nc1cc(Cl)c(OC)cc1OC	none
CCCC12CN3CC(C)(CN(C1)C3c1cn(CC)c3ccccc13)C2=O (stereo not given)	none
